Experiment [1] in a line: cAMP Responsive Elements (CRE) small molecule antagonists, cell-based qHTS assay: qHTS cell viability counter screen (AID 2060913). Note: nearly all actives have a fitted effect of over 40% in size. In a few lines:
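CRE-bla HEK293T cells (2,000/well, 18 h) given compound plus NKH477 0.25 uM final for 3 h at 37C; viability counter-screen by CellTiter-Glo luminescence in same wells after 30 min.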
(qHTS replaces the single test concentration by a dilution series.)

A short description of experiment [2]: cAMP Responsive Elements (CRE) small molecule agonists, cell-based qHTS assay: qHTS cell viability counter screen (AID 2060914). Note: nearly all actives have a fitted effect of over 50% in size. In a few lines: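 In the same wells as the reporter read, viability of CRE-bla HEK 293T cells was quantified by CellTiter-Glo luminescence after a 3 h compound exposure.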

Several values for one entry are separate records, joined by “and”; a condition that tells them apart may be missing. Equal values may be shown once. Results filed as inconclusive are left out. Values without a mark were called inactive. Activity calls are given as the source filed them. Calls come from the whole dose curve; as a rule, active = well fitted cell-killing curve with a large enough effect in the repeat runs; inconclusive = weak or mixed curves, or effect the other way; inactive = flat fitted curve, though single readings scatter.
% is set by controls: 0 for no effect and ±100 for the full control effect; potency is the fitted concentration of half-maximal effect.

As for `O=C1NCCN1CCO`, the Potency result in experiment [1] and in experiment [2] was “inactive” throughout.
On to `C=C(C#N)C(=O)OCC`, for which the Potency result in experiment [1] and in experiment [2] was “inactive” in each case.
For `Nc1cccc2c1CN(C1CCC(=O)NC1=O)C2=O` (stereo unspecified), the Potency entry in experiment [1] and in experiment [2] was “inactive” throughout.
As to `CC/C=C\C#N`, the Potency entry in experiment [1] and in experiment [2] was “inactive” throughout.
On to `C=CCOC(=O)C(=C)C`, for which the Potency result in experiment [1] and in experiment [2] was “inactive” in each case.
With `N=C(N)c1ccccc1`, the Potency result in experiment [1] and in experiment [2] was “inactive” each time.
In the case of `O=S(=O)(c1ccccc1)c1ccc(Cl)cc1`, the Potency result in experiment [1] and in experiment [2] was “inactive” each time.
Consider `O=C(O)c1ccccc1C(c1ccc(O)cc1)c1ccc(O)cc1`, for which the Potency entry in experiment [1] and in experiment [2] was “inactive” throughout.
With `CC(=O)CCc1ccccc1`, the Potency result in experiment [1] and in experiment [2] was “inactive” each time.
For `c1ccc(CN(CC2=NCCN2)c2ccccc2)cc1`, the Potency result in experiment [1] and in experiment [2] was “inactive” throughout.
For `CCOCCn1c(C2CCN(CCc3ccc(C(C)(C)C(=O)O)cc3)CC2)nc2ccccc21`, the Potency entry in experiment [1] and in experiment [2] was “inactive” in each case.
For `CO[Si](CCC1CCC2OC2C1)(OC)OC` (stereo unspecified), the Potency result in experiment [1] and in experiment [2] was “inactive” throughout.
For the compound `COc1cc(Cc2cnc(N)nc2N)cc(OC)c1OC`, the Potency entry in experiment [1] and in experiment [2] was “inactive” in each case.
Regarding `CCCCCCCCCCCC`, the Potency result in experiment [1] and in experiment [2] was “inactive” each time.
As for `CCO[Si](CCC1CCC2OC2C1)(OCC)OCC` (stereo unspecified), the Potency entry in experiment [1] and in experiment [2] was “inactive” each time.
As to `COC(=O)c1ccc(C=O)cc1`, the Potency entry in experiment [1] and in experiment [2] was “inactive” in each case.
With `CC(=O)OCCC(C)CC(C)(C)C` (stereo unspecified), the Potency entry in experiment [1] and in experiment [2] was “inactive” in each case.
In the case of `CC12CCC(C(=O)C1=O)C2(C)C` (stereo unspecified), the Potency entry in experiment [1] and in experiment [2] was “inactive” each time.
On to `O=S(=O)(O)CCCN1CCOCC1`, for which the Potency entry in experiment [1] and in experiment [2] was “inactive” throughout.
With `CN1CCC(N(Cc2cccs2)c2ccccc2)CC1`, the Potency entry in experiment [1] and in experiment [2] was “inactive” each time.
Turning to `O=C1c2ccccc2C(=O)N1SC1CCCCC1`, the Potency entry in experiment [1] and in experiment [2] was “inactive” in each case.
For `[O-][n+]1cccc(/C(Cl)=N/OC[C@@H](O)CN2CCCCC2)c1`, the Potency result in experiment [1] and in experiment [2] was “inactive” throughout.
Turning to `CCOC(=O)c1ccc(I)cc1`, the Potency entry in experiment [1] and in experiment [2] was “inactive” each time.
`C=C(C)C(=O)OCc1ccccc1`: the Potency result in experiment [1] and in experiment [2] was “inactive” throughout.
Take `CCCCCCCCCCCCc1ccccc1O`: the Potency in experiment [1] was 53.8 µM (active) and 32 µM (active); in experiment [2], 60.3 µM (active) and 54.5 µM (active).
Turning to `COC(=O)C1=C(C)NC(C)=C(C(=O)OCC(C)C)C1c1ccccc1[N+](=O)[O-]` (stereo unspecified), the Potency entry in experiment [1] and in experiment [2] was “inactive” each time.
With `Oc1ccc2c(c1)OC[C@@H](N1CCC(O)(c3ccc(F)cc3)CC1)[C@H]2O`, the Potency entry in experiment [1] and in experiment [2] was “inactive” in each case.
Consider `CCC(C)(C)C1CCCCC1OC(C)=O` (stereo unspecified), for which the Potency entry in experiment [1] and in experiment [2] was “inactive” in each case.
Regarding `O=C(O)COCCN1CCN(C(c2ccccc2)c2ccc(Cl)cc2)CC1` (stereo unspecified), the Potency result in experiment [1] and in experiment [2] was “inactive” in each case.
As to `CN(C)C(C)(C)CO`, the Potency result in experiment [1] and in experiment [2] was “inactive” each time.
Turning to `CC(C)(C#N)c1cc(Cn2cncn2)cc(C(C)(C)C#N)c1`, the Potency result in experiment [1] and in experiment [2] was “inactive” throughout.
`O=c1c(O)c(-c2ccc(O)cc2O)oc2cc(O)cc(O)c12`: the Potency entry in experiment [1] and in experiment [2] was “inactive” in each case.
As for `Nc1ccc(F)cc1`, the Potency entry in experiment [1] and in experiment [2] was “inactive” in each case.
As for `CCO[C@H](Cc1ccc(OCCc2ccc(OS(C)(=O)=O)cc2)cc1)C(=O)O`, the Potency entry in experiment [1] and in experiment [2] was “inactive” throughout.
As to `CC(=O)N(CC(O)CO)c1c(I)c(C(=O)NCC(O)CO)c(I)c(C(=O)NCC(O)CO)c1I` (stereo unspecified), the Potency entry in experiment [1] and in experiment [2] was “inactive” throughout.
Take `COc1ccc(CCN(C)CCCC(C#N)(c2cc(OC)c(OC)c(OC)c2)C(C)C)cc1OC` (stereo unspecified): the Potency result in experiment [1] and in experiment [2] was “inactive” throughout.
For `CC(O)COCC(C)O` (stereo unspecified), the Potency result in experiment [1] and in experiment [2] was “inactive” throughout.
For the compound `CSC(=O)c1cccc2nnsc12`, the Potency result in experiment [1] and in experiment [2] was “inactive” each time.
For the compound `CC1(C)C(=O)N(Br)C(=O)N1Br`, the Potency result in experiment [1] and in experiment [2] was “inactive” each time.
Take `CN=C(NC#N)NCCSCc1nc[nH]c1C`: the Potency result in experiment [1] and in experiment [2] was “inactive” throughout.
Consider `NS(=O)(=O)c1cc(C(=O)O)cc(N2CCCC2)c1Oc1ccccc1`, for which the Potency result in experiment [1] and in experiment [2] was “inactive” throughout.
Take `CC(C)(C)NCCNC(C)(C)C`: the Potency result in experiment [1] and in experiment [2] was “inactive” throughout.
As to `Cc1cc(Cc2cc(C)cc(C(C)(C)C)c2O)c(O)c(C(C)(C)C)c1`, the Potency is 54.8 µM (active) and 40.3 µM (active) in experiment [1]; 34.6 µM (active) and 54.5 µM (active) in experiment [2].
Regarding `Cc1nc2n(c(=O)c1CCN1CCC(c3noc4cc(F)ccc34)CC1)CCC[C@H]2O`, in experiment [1], the viability change, negative = cytotoxic is 2.27% [at 18.9 µM]. In experiment [2], the activity change, negative = cytotoxicity was 4.41% [at 18.9 µM].
As for `Clc1ccccc1-c1nc(-c2ccncc2)no1`, the Potency result in experiment [1] and in experiment [2] was “inactive” throughout.
As for `O=C(/C=C/c1ccccc1)NCCO`, the Potency entry in experiment [1] and in experiment [2] was “inactive” each time.
As to `C=C[C@@H](C)CCC=C(C)C`, the Potency result in experiment [1] and in experiment [2] was “inactive” throughout.
Consider `COc1ccc([C@@H]2Sc3ccccc3NC(=O)[C@@H]2O)cc1`, for which the Potency entry in experiment [1] and in experiment [2] was “inactive” throughout.
As for `COC(=O)CC(C)=O`, the Potency result in experiment [1] and in experiment [2] was “inactive” each time.
For `CCOC(=O)/C=C(C)/C=C/C=C(C)/C=C/c1c(C)cc(OC)c(C)c1C`, the Potency entry in experiment [1] and in experiment [2] was “inactive” in each case.
For the compound `Oc1ccc(Nc2ccccc2)cc1`, the Potency entry in experiment [1] and in experiment [2] was “inactive” throughout.
As for `COC(=O)CCC(=O)O`, the Potency entry in experiment [1] and in experiment [2] was “inactive” throughout.
Regarding `OCCCCCCCCCCCCBr`, the Potency entry in experiment [1] and in experiment [2] was “inactive” each time.
Turning to `Brc1ccccc1-c1ccccc1`, the Potency result in experiment [1] and in experiment [2] was “inactive” each time.
For `Cc1cc(C2(c3cc(C)c(O)cc3C)OS(=O)(=O)c3ccccc32)c(C)cc1O`, the Potency entry in experiment [1] and in experiment [2] was “inactive” each time.
In the case of `CCc1cccc(C)c1N(C(=O)CS(=O)(=O)O)C(C)COC` (stereo unspecified), the Potency result in experiment [1] and in experiment [2] was “inactive” throughout.
Consider `CC(CN(C)C)C(C)(O)Cc1ccc(Cl)cc1` (stereo unspecified), for which the Potency result in experiment [1] and in experiment [2] was “inactive” throughout.
For the compound `CCCCN(CCCC)CCCC`, the Potency entry in experiment [1] and in experiment [2] was “inactive” throughout.

(Values after PubChem BioAssay (Tox21).)
